An excerpt weighted towards active compounds, which were near 3.9% of everything screened.
Mot1-301 SUMO: yeast Mot1-301 growth rescue at high temperature, primary screen, SUMOylation pathway inhibitor project, S. cerevisiae, ATP luminescence, 38.5C. hit rate 1% among 320,000. S. cerevisiae Mot1-301 growth rescue; percent above DMSO median, 100 means doubled. growth rescue, % at 18.8 µM. AID 2716, 2010;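 active means every valid replicate shows activation above 250% relative to neutral control wells; inactive means the rest, any valid replicate at or below 250%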
CDK5 p35 inh: inhibitors of human CDK5/p35 kinase, primary screen, biochemical, single concentration; Cyclin-dependent kinase 5 (Homo sapiens) + Cyclin-dependent kinase 5 activator 1 (Homo …; inhibition, % at 10 µM; hit rate 0.01% among 330,000; Recombinant CDK5/p35, ADP-Glo luminescence, 60 min;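 active means highest replicate inhibition of at least 50% and at least 75% of replicates reaching 50%; inconclusive means only one of the two criteria met; inactive means both criteria failed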
Casp6 inh: human caspase-6 inhibitors, primary screen, biochemical, VEID-R110 fluorescence, single point, set 2 | AID 686996, 2013 | inhibition, % at 12.5 µM | hit rate 0.53% among 350,000 | purified caspase-6, Z-VEID-R110 cleavage fluorescence;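 active means mean inhibition across replicates at least about 35%, with every replicate also reaching that limit, limit read from the data; inconclusive means only one of the two criteria met; inactive means neither criterion met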
Target sequence (P55212 24-179 limits assumed): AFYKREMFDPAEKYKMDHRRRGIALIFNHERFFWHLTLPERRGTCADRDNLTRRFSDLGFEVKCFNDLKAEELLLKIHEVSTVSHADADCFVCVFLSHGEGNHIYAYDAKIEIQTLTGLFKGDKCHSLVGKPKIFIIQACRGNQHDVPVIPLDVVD
Target sequence (P55212 194-293 limits assumed): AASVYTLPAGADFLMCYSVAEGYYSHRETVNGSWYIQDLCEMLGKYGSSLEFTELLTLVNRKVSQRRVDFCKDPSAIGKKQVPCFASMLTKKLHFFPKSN
NSD2 inh: NSD2 histone methyltransferase inhibitors, primary screen, biochemical, AlphaScreen, single concentration, set 2; Histone-lysine N-methyltransferase NSD2 (Homo sapiens), O96028; NSD2 peptide methylation, 120 min; inhibition, % at 12.5 µM; hit rate 0.54% among 310,000; in the data active means inhibition above about 50%
Glyco luc inh: increase of ERlucT glycosylation luciferase signal, primary screen, N-linked glycosylation inhibitor project, D54 ERlucT cells, luminescence, set 2; reporter increase, % at 12.5 µM; hit rate 0.23% among 360,000; D54 ERlucT glycosylation luciferase reporter, 24 h; percent of 100 nM tunicamycin response; AID 588692, 2011;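 active means mean luciferase reporter signal, scaled so untreated is 0 and the glycosylation-blocking control 100, at or above a set limit in every replicate; inconclusive means mean reaches the limit but not every replicate does; inactive means mean below the limit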;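 further: luciferase carries N-glycosylation sites so blocking glycosylation raises the light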
ALR inh: inhibitors of human ALR sulfhydryl oxidase, primary screen, biochemical, H2O2 detection, HRP-luminol luminescence, single point; FAD-linked sulfhydryl oxidase ALR (Homo sapiens), P55789; hit rate 3.8% among 290,000; AID 485317, 2010; inhibition, % (no concentration beside the values); purified ALR, DTT oxidation;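 active means mean replicate inhibition above about 79%, with every replicate also reaching it, limit read from the data; inconclusive means only one of the two criteria met; inactive means mean below limit and not every replicate reaching it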
Target sequence (P55789 whole entry, looked up): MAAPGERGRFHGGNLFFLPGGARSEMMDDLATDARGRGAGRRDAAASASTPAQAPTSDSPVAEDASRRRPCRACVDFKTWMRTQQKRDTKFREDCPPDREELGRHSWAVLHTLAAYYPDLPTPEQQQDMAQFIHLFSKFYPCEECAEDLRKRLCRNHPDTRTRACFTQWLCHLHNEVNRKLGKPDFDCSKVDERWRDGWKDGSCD
Each line names hits and unclear results; the compound was inactive in the other large screens.

CC(=O)Nc1sc2c(c1C(c1ccc(Cl)cc1)N1CCOCC1)CCCC2 (centres undefined)	none (no result: Casp6 inh)
Cc1cccc(NC(=S)NNC(=O)c2csc(C)c2)c1	ALR inh 85
COc1ccc(C2c3[nH]c4ccccc4c3C[C@H]3C(=O)N(CCCO)CC(=O)N23)c(OC)c1 (some centres undefined)	ALR inh 99
COc1cc(/C=C2/C(=O)NN(c3ccc(Cl)cc3)C2=O)cc(OC)c1O	none
COc1ccc(C2c3[nH]c4ccccc4c3C[C@H]3C(=O)N(C)CC(=O)N23)cc1OC (some centres undefined)	ALR inh 98 (no result: Casp6 inh)
COc1ccccc1Nc1nc(-c2cccnc2)cs1	none
CC1(C)CC(=O)C(C(c2ccco2)C2C(=O)CC(C)(C)CC2=O)C(=O)C1	ALR inh 83 (no result: Casp6 inh)
CCOC(=O)[C@H]1O[C@@H]1C(=O)N[C@@H](CC(C)C)C(=O)NCCC(C)C	ALR inh 86 (no result: Casp6 inh, NSD2 inh)
CCOC(=O)c1c(N)sc2c(NC(C)=O)cccc12	ALR inh 98 (no result: Casp6 inh)
CCCNC(=O)Nc1ccc2c(c1)OC[C@H](C)N(Cc1cccnc1)C[C@H](C)[C@@H](OC)CN(C)C2=O	none (no result: Mot1-301 SUMO, CDK5 p35 inh, NSD2 inh, Glyco luc inh, ALR inh)
CCOC(=O)/C(=N\Nc1cccc(C(F)(F)F)c1)N(CCOC)CCOC	ALR inh 97 (no result: Mot1-301 SUMO, Casp6 inh)
CC(=O)Nc1ccc(-c2ccccc2)s1	none (no result: Casp6 inh)
COC(=O)[C@H](C)NC(=O)c1cc2c(cn1)[nH]c1ccccc12	none
CCOC(=O)N1CCN(C(=O)c2cn(CC)c3ccc(S(=O)(=O)N4CCOCC4)cc3c2=O)CC1	none (no result: CDK5 p35 inh)
Cc1noc(C)c1NC(=O)N(C)C[C@@H]1OCCCC[C@@H](C)Oc2ccc(NS(=O)(=O)c3ccc(Cl)cc3)cc2C(=O)N([C@H](C)CO)C[C@@H]1C	none (no result: Mot1-301 SUMO, CDK5 p35 inh, NSD2 inh, Glyco luc inh, ALR inh)
CC(=O)Nc1ccc(NC(=O)CSc2ncc(C(=O)Nc3ccc(F)cc3)c(=O)n2C)cc1	ALR inh 99
O=c1cc(-c2c(O)c3ccccc3n(Cc3ccccc3)c2=O)[nH][nH]1	Casp6 inh 56
Cc1cc(NC2=CC(=O)C(=O)c3ccccc32)no1	Casp6 inh 48 (no result: Mot1-301 SUMO, ALR inh)
CC(=O)Nc1ccc(NC(=O)CSc2ncc(C(=O)Nc3ccc(Cl)cc3)c(=O)n2C)cc1	ALR inh 99 (no result: Casp6 inh)
C[C@H]1CN([C@@H](C)CO)C(=O)c2cc(NC(=O)Nc3cccc4ccccc34)ccc2O[C@H]1CN(C)C(=O)Nc1ccc(C(F)(F)F)cc1	none (no result: Mot1-301 SUMO, CDK5 p35 inh, NSD2 inh, Glyco luc inh, ALR inh)
C[C@@H]1CN([C@@H](C)CO)C(=O)Cc2cc(NC(=O)c3ccncc3)ccc2O[C@@H]1CN(C)Cc1ccc(C(=O)O)cc1	none (no result: Mot1-301 SUMO, CDK5 p35 inh, NSD2 inh, Glyco luc inh, ALR inh)
COc1ccccc1C(=O)NC1CC2CCC(C1)N2Cc1ccccc1 (centres undefined)	none
O=C(CSc1nc2ccccc2c(=O)[nH]1)c1ccccc1	none (no result: Casp6 inh)
COc1ccc(S(=O)(=O)Nc2ccc3c(c2)CC(=O)N([C@@H](C)CO)C[C@H](C)[C@H](CN(C)S(=O)(=O)c2cccs2)O3)cc1	none (no result: Mot1-301 SUMO, CDK5 p35 inh, NSD2 inh, Glyco luc inh, ALR inh)
O=C1CCCCC1C(Nc1ccc(Cl)cc1)c1ccccc1 (centres undefined)	ALR inh 98.4 (no result: Casp6 inh)
COC(=O)[C@H](Cc1ccccc1)N1CC2=C[C@@H](C3CC3)n3c(=O)n(C)c(=O)n3[C@H]2[C@@H]1[C@@H](O)Cc1ccccc1	none (no result: Mot1-301 SUMO, CDK5 p35 inh, NSD2 inh, Glyco luc inh, ALR inh)
O=C1CC(Nc2ccc(N3CCOCC3)cc2)C(=O)N1Cc1ccccc1 (centres undefined)	ALR inh 98 (no result: Casp6 inh)
Cn1c(=O)n(C)c2cc(S(=O)(=O)Nc3cc(Cl)ccc3O)ccc21	ALR inh 98
COc1cc(/C=C2/C(=O)NN(c3ccccc3)C2=O)cc(Br)c1O	ALR inh 99
CC1(C)CCc2cc(-c3ccnc(=S)[nH]3)ccc2O1	ALR inh 100
O=C(O)C(c1ccccc1)N1C(=O)/C(=C/c2cccs2)SC1=S (centres undefined)	ALR inh 98
O=C(COC(=O)c1ccccc1Nc1ccccc1)NCc1ccccc1Cl	none (no result: Casp6 inh)

Source: PubChem BioAssay
